Bioassay records as filed in PubChem.
Only some compounds are listed: those with a hit (about 9.3% of all), similar ones and a draw of the others.
ELG1 DNA repair: qHTS screen for small molecules that inhibit ELG1-dependent DNA repair in human embryonic kidney (HEK293T) cells expressing luciferase-tagged ELG1 | HEK293T ELG1-luciferase reporter, luminescence, 16 h; DNA damage induced by 5-fluorouridine | Potency, µM (top dose mostly 46.1 µM), without a hit: top-dose activity change, negative = inhibition, actives largely listed as inhibitors | 330,000 compounds, 2.3% hits | AID 504467, 2011; further: on the % scale 0 is the no-effect control and ±100 the full control effect; nearly all actives have a fitted effect of over 55% in size
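HEK293T cells expressing luciferase-tagged ELG1 (2,000/well) received 5-Fluorouridine plus compound or DMSO for 16 hr at 37 °C. Luciferase was read by ONE-Glo luminescence after 30 min at room temperature.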
ELG1 genotoxic: qHTS screen for small molecules that induce genotoxicity in human embryonic kidney (HEK293T) cells expressing luciferase-tagged ELG1; HEK293T ELG1-luciferase reporter, luminescence, 16 h; Potency, µM (titrated, usually from 46 µM), inactives show at the highest dose activity change, positive = activation, usual class: activators; 330,000 compounds, 1.3% hits; AID 504466, 2011; further: % of control where 0% means no effect; nearly all actives have a fitted effect of over 60% in size
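After overnight (16 hr) compound treatment at 37 °C, ELG1-luciferase HEK293T cells were lysed with ONE-Glo; luminescence quantified 30 min later at room temperature.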
Rab9 prom act: qHTS Assay for Rab9 Promoter Activators. AID 485297, 2010. Huh7 Rab9 promoter-luciferase reporter, luminescence, 24 h. Potency, µM (series often up to 9.22 µM), for the others: top-dose activation, negative = inhibition, usual class: activators. 320,000 compounds, 2.8% hits; further: % of control where 0% means no effect; nearly all actives have a fitted effect of over 60% in size
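Using Huh7 cells stably transfected with Rab9 promoter–luciferase, compounds were incubated 24 h at 37 °C, 5% CO2; luciferase luminescence was read 10 min after reagent addition.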
NPC1 promoter act: qHTS Assay for NPC1 Promoter Activators; Huh7 NPC1 promoter luciferase reporter, 24 h; Potency, µM (series often up to 9.22 µM), for the others: top-dose activation, hits mostly activators; 320,000 compounds, 2.4% hits; further: % of control where 0% means no effect; nearly all actives have a fitted effect of over 60% in size
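Luminescence read-out of NPC1 promoter-driven luciferase in stably transfected Huh7 cells; compounds delivered in DMSO and left 24 h at 37C, 5% CO2, qHTS titration format.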
FLuc modulator: qHTS profiling assay for firefly luciferase inhibitor/activator using purifed enzyme and Km concentrations of substrates (counterscreen for miR-21 project); Luciferin 4-monooxygenase (Photinus pyralis), P08659; purified FLuc, Km substrates, luminescence inhibition; Potency, µM (series often up to 57.5 µM), without a hit: top-dose activity change, negative = inhibition, actives largely listed as inhibitors; 360,000 compounds, 6.9% hits; AID 588342, 2011;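 further: plate controls were vehicle for no effect and reference inhibitor for full effect; nearly all actives have a fitted effect of over 55% in size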
Target sequence (P08659 whole entry, looked up): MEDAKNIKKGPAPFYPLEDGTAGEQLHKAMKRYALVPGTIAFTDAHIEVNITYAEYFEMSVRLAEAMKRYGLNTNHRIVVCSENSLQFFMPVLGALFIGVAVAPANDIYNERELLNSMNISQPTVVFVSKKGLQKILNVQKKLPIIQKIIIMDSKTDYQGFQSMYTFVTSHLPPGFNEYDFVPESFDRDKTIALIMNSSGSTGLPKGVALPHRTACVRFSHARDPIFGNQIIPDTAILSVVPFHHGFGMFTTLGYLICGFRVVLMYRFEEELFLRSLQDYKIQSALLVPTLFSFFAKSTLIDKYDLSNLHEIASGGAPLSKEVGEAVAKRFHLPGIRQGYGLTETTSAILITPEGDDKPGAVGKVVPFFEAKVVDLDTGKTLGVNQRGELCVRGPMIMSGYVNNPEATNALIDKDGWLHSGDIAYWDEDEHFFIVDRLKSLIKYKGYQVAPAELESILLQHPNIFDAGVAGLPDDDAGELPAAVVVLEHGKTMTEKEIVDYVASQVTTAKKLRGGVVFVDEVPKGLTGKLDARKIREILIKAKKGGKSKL
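Purified P. pyralis luciferase (10nM final) with 10uM D-luciferin and 10uM ATP (Km levels) in 50mM Tris acetate pH 7.5, 10mM Mg acetate, 0.01% Tween-20, 0.05% BSA; qHTS 6-point titration, ~60 µM downward; luminescence read.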
SMN2 splice enh: qHTS Assay for Enhancers of SMN2 Splice Variant Expression. HEK293 SMN2-luciferase splicing reporter, luminescence, 30-36 h. Potency, µM (top dose mostly 46.1 µM), for the others: at the highest dose activity change, positive = activation, hits mostly activators. 210,000 compounds, 2.8% hits; further: % of control where 0% means no effect; nearly all actives have a fitted effect of over 55% in size
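HEK293 cells carry an SMN2 […]–luciferase reporter in which exon 7 inclusion puts luciferase in frame. Cells were plated 10-12 h before compound addition, then incubated 30-36 h at 37C. ONE-Glo luminescence was read; sodium butyrate at 4.5 mM final served as control.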
The depositor's hits bear a star; ? = inconclusive; · = no result given; [ ] = dose if it differs, or a comment. The call rests on the fitted dose curve; in most records, active means well fitted curve in the direction sought with a large enough effect; inconclusive means small, poorly fitted or top-dose-only effect, or another doubt; inactive means no such curve, though single readings can be large; an effect the other way counts as inactive or inconclusive. Potency means the concentration at half of the fitted maximal effect.

SMILES	ELG1 DNA repair	ELG1 genotoxic	Rab9 prom act	NPC1 promoter act	FLuc modulator	SMN2 splice enh
CCc1ccc2c(c1)C(=O)C[C@]1(CCC[C@H](C)C1)O2	-3%	?	0%	-1%	-2%	·
COC(=O)c1c(N)nc(C)n1-c1ccc(OC)cc1	-2%	-7%	0%	0%	6%	·
CCn1c(SCC#N)nc2ccccc2c1=O	4%	4%	?	-2%	7%	·
Cc1cc(C)cc(C(=O)O/N=C(\N)c2ccc(Br)cc2)c1	21%	1%	?	?	-20%	15%
CCOc1ccc2nc(NC(=O)CCn3cccc3)sc2c1	?	1%	20%	15%	?	12%
COC(=O)c1c(C)[nH]c(C(=O)OCc2ccc(F)cc2)c1C	?	?	4µM*	3.5µM*	9.5µM*	·
COc1cc(SC)ccc1C(=O)N1CCN(c2ccc(O)cc2)CC1	21µM*	0%	-5%	1%	-10%	0%
O=C1Nc2cccnc2N(C(=O)CCl)c2ccccc21	21µM*	-15%	-32%	-23%	1%	·
CCOC(=O)c1oc2c(c1C)/C(=N/O)CCC2	?	?	26%	?	?	22µM*
COc1ccc(Cl)cc1NC(=O)c1noc(C)c1[N+](=O)[O-]	19%	0%	-2%	1%	-1%	·
O=C(Oc1ccc(-c2ccccc2)cc1)N1CCCCC1	·	·	·	·	8.5µM*	?
Cc1ccc(NC(=O)CCSc2ccccn2)cc1	?	?	3.2µM*	3.5µM*	6µM*	14µM*
CCCn1nc(C(=O)Nc2cccc(C(=O)OC)c2)c2ccccc2c1=O	23µM*	-22%	3%	1%	-8%	-15%
O=C(Nc1ccc(Cl)c([N+](=O)[O-])c1)c1ccc2c(c1)OCCO2	?	?	0.89µM*	?	6µM*	·
COc1ccccc1C1C=C(c2ccc(F)cc2)Nc2nc(-c3ccc(Cl)cc3)nn21 (centres undefined)	·	·	·	·	-1%	-19%
O=C(NCCN1C(=O)S/C(=C\c2ccc(Cl)c(Cl)c2)C1=O)c1ccc2c(c1)C(=O)N(Cc1ccncc1)C2=O	9.2µM*	5%	-2%	1%	-12%	-8%
CC(C)Oc1ccc(CNC(=O)c2ccc(NC(=O)c3nsc4ccccc34)cc2)cc1	·	·	·	·	7.6µM*	·
CCc1ccc(OCCCCN(C)Cc2ccccc2)cc1	-12%	5%	2%	1%	-2%	·
CC1CCCCC1NC(=O)Cn1cnc2sccc2c1=O (centres undefined)	11%	0%	13%	3%	-2%	·
CN(C)/C=N/C(=S)Nc1ccc(Cl)cc1	?	?	?	30%	13µM*	11µM*
COCCn1c(CNC(=O)c2cc(OC)c(OC)c(OC)c2)nc2cccnc21	·	·	·	·	2%	·
O=C(O)c1ccc(N/N=C/c2ccc(C(F)(F)F)cc2)cc1	?	0.1µM*	?	-16%	0.21µM*	-55%
Cc1cc(C(=O)Cn2cc(C(F)(F)F)ccc2=O)c(C)n1-c1ccccc1	16%	3%	-3%	0%	?	2%
NC(=O)CSc1nc(C2CC2)nc2sc3c(c12)CCCC3	?	9.2µM*	2.5µM*	2.8µM*	1.5µM*	·
COc1ccc(NC(=O)[C@@H]2CCCN2S(=O)(=O)c2ccccc2F)cc1S(=O)(=O)N1CCCCC1	15µM*	-9%	·	·	·	·
SMILES	ELG1 DNA repair	ELG1 genotoxic	Rab9 prom act	NPC1 promoter act	FLuc modulator	SMN2 splice enh
COc1ccc(NC(=O)CCn2c(-c3ccc(F)cc3)cc(C(C)=O)c2C)c(OC)c1	·	·	·	·	5%	·
COC(=O)CCCNC(=O)c1ccc(S(=O)(=O)NCc2ccco2)cc1	2%	-2%	-3%	-1%	6%	·
Brc1ccc2ncnc(NCc3ccccc3)c2c1	4.1µM*	-18%	-6%	11%	5%	-76%
COc1ccc(NC(=O)c2ccc3c(=O)n(-c4ccc(OC)cc4OC)c(=S)[nH]c3c2)c(OC)c1	?	-7%	-2%	-7%	-12%	-40%
O=C(Cn1nc2ccccc2n1)N/N=C/c1cc([N+](=O)[O-])ccc1O	6.5µM*	4%	-7%	-13%	-17%	-14%
CCOC(=O)C1CCN(C(=O)c2ccc(N(C)S(=O)(=O)c3ccc(OC)cc3)cc2)CC1	-13%	-5%	-5%	-2%	4%	·
COc1cc(OC)cc(C(=O)Nc2nc(-c3nnn(-c4ccc(F)c(Cl)c4)c3C)ns2)c1	·	·	·	·	-9%	·
CC(=O)c1c(C)[nH]c(C(=O)OCn2nnc3ccccc3c2=O)c1C	18µM*	-9%	-12%	-1%	0%	·
Nn1c(Cc2ccccc2)nc2cc(Cl)ccc2c1=O	-10%	-2%	-1%	-3%	0%	·
Cc1ccc(/C=C/c2onc(C)c2S(=O)(=O)N2CCC(C(=O)N3CCC(N(C)C(C)C)CC3)CC2)cc1	·	·	·	·	-3%	·
CC(C)c1ccc(OCc2ccc(C(=O)N3CCCC3)o2)cc1	?	?	2µM*	?	17µM*	·
Cc1ccc2[nH]c3c(c2c1)CCCC3C(N)=O (centres undefined)	8%	4%	-8%	-1%	0%	-7%
Cc1ccc(OCC(=O)Nc2ccc(N3CCOCC3)cc2)c([N+](=O)[O-])n1	-25%	-2%	-4%	-10%	0%	-18%
CN1CCN(c2ccc(CNS(=O)(=O)c3ccc(Cl)cc3)cc2)CC1	-2%	-6%	-5%	1%	-3%	·
FC(F)Oc1ccc(-c2csc(=Nc3cccnc3)n2CC2CCCO2)cc1 (centres undefined)	?	-2%	-5%	1%	4%	-72%
Cc1ccc(-n2nc(C)c3cc(C(=O)O)sc32)cc1	5%	3%	-4%	-1%	19µM*	8%
CC(C)OP(=O)(OC(C)C)C(Nc1ccc([N+](=O)[O-])cc1)c1cccc([N+](=O)[O-])c1 (centres undefined)	16%	-7%	-2%	-3%	4%	·
CC(=O)c1cccc(NC(=O)NNC(=O)c2ccc3ccccc3c2)c1	-9%	-3%	7%	1%	5%	·
